According to PubChem BioAssay AID588856 (National Center for Advancing Translational Sciences (NCATS), 2011):
The campaign covered roughly 410,000 compounds. About 3,100 (0.76%) were called active. The sample as a whole holds a higher share of actives than the screen did. Values without a mark were called inactive. Calls follow the shape of the dose curve; as a rule, active = well fitted cell-killing curve with a large enough effect; inactive = no such curve, though single readings can be large or run the other way.

Assay: qHTS for Inhibitors of TGF-b: Cytotox Counterscreen
Settings: HepG2 CAGA-GFP viability, ATP luminescence, 18 h; series mostly up to 46.1 µM; activity change, negative = cytotoxicity: at the top concentration
Outline: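 CellTiter-Glo luminescence gave cytotoxicity after 18 hours at 37 degrees C. The cells were HepG2 CAGA-GFP in 1% FBS DMEM, stimulated with 500 pg/mL TGF-beta after compound addition. %Activity was normalised to no-cell wells (complete cell-killing) and DMSO (no toxicity), and curves were fitted and classified.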
Potency is read from the fitted curve at half-maximal effect.

Row | SMILES | activity change, negative = cytotoxicity | Potency
1 | Cc1ccc(CCNC(=O)c2ccc(CS(=O)(=O)Cc3cccc(C)c3)o2)cc1 | -21% | –
2 | Cc1ccc(CNC(=O)C2(C(F)(F)F)C/C(=C\CCO)CCCO2)o1 (stereo not drawn) | -11.9% | –
3 | O=C(CC(NCc1cccnc1)C(=O)O)Nc1ccc(O)cc1 (stereo not drawn) | -1.55% | –
4 | CCOC(=O)c1ccc(NC(=O)c2nc(SCc3ccc(F)cc3)ncc2Cl)cc1 | -13.4% | –
5 | Nc1ncc(S(=O)(=O)Nc2ccc(OC(F)(F)F)cc2)cn1 | -7.99% | –
6 | O=C(NCc1ccccc1)C(=O)NCC(c1ccco1)S(=O)(=O)c1ccc(Cl)cc1 (stereo not drawn) | -15.4% | –
7 | N#C/C(=C\c1ccccc1F)c1nc2ccccc2c(=O)[nH]1 | -15% | –
8 | COc1ccc(CNC(=O)C2=Cc3cccc(OC)c3OC2)cc1OC | 6.48% | –
9 | CC(=O)c1cc(CN2CCC(C(=O)Nc3cccc(-c4cscn4)c3)CC2)cs1 | -31.8% | –
10 | Cc1c(Cl)cccc1NC(=O)CSc1ccc(-c2cccnc2)nn1 | -17.7% | –
11 | Cc1c(CCO)sc[n+]1CC(=O)c1ccc2ccccc2c1 | -31.7% | –
12 | O=C(COC(=O)c1ccccc1OCCOc1ccccc1)Nc1cccc(Br)c1 | -16.2% | –
13 | Cc1cc(O)ccc1-c1cc(C(=O)NCc2cc(C(F)(F)F)cc(C(F)(F)F)c2)[nH]n1 | – | 12.6 µM (active)
14 | CN(Cc1ccccc1)c1ncnc2onc(-c3ccc(F)cc3)c12 | -7.14% | –
15 | COc1ccc(Cl)cc1NC(=O)C(C)Sc1nc2c(c(=O)[nH]1)CCCC2 (stereo not drawn) | -11.4% | –
16 | COc1ccc(NC(=O)C(=O)NCc2ccco2)cc1 | 7.02% | –
17 | Cc1ccc(CNC(=O)CCc2c(C)nn(-c3ccc(N4CCCC4)nn3)c2C)cc1 | -31.6% | –
18 | CSc1ncc(Cl)c(C(=O)Nc2ccc(S(=O)(=O)N3CCCC(C)C3)cc2)n1 (stereo not drawn) | -5.61% | –
19 | COc1ccc(CNC(=O)c2ccc3c(O)c(S(=O)(=O)c4ccccc4)c(=O)[nH]c3c2)cc1 | -34.6% | –
20 | CN1c2ccc(Cl)cc2-c2nc(SCC(=O)Nc3cc(F)ccc3F)ncc2S1(=O)=O | -5.61% | –
21 | COc1ccccc1Nc1c2c(nc3ccc(NC(=O)/C=C/c4cc(OC)c(OC)c(OC)c4)cc13)CCCC2 | – | 5.62 µM (active)

Row | SMILES | activity change, negative = cytotoxicity | Potency
22 | Cc1oc2ncn(CC(C)C)c(=O)c2c1C(=O)N1CCN(c2ccccc2F)CC1 | 3.12% | –
23 | CCN(CC)S(=O)(=O)c1ccc(N2CCCC2)c(NC(=O)c2ccc([N+](=O)[O-])o2)c1 | -82.1% | –
24 | CCCCOc1ccc(CN2C(=O)C(=O)c3cc(Br)cc(C)c32)cc1OC | – | 15.8 µM (active)
25 | COc1ccccc1-c1nnc(SCC(N)=O)o1 | -3.91% | –
26 | CC(=O)OCC(NC(=O)C(Cc1ccccc1)NC(=O)OC(C)(C)C)C1OC(n2ccc(=O)[nH]c2=O)C(OC(C)=O)C1OC(C)=O (stereo not drawn) | 5.66% | –
27 | Cc1cccc(NC(=O)c2ccc([N+](=O)[O-])o2)c1 | – | 22.4 µM (active)
28 | O=C(Nc1ccccc1Cl)N1CCC(CN2CCCCC2)CC1 | 1.13% | –
29 | COCC(C)NC(=O)COc1nncc2ccccc12 (stereo not drawn) | -14.5% | –
30 | O=C(Nc1ccc(-c2nc3cc(NC(=O)c4ccccc4Cl)ccc3o2)cc1)c1ccccc1Cl | -42.5% | –
31 | Cc1ccc(NS(=O)(=O)c2ccc(F)cc2)nc1 | -17% | –
32 | Cc1ccc(C(NC(=O)C2CCN(CCOc3ccc(Cl)cc3Cl)CC2)c2ccccn2)cc1 (stereo not drawn) | – | 20 µM (active)
33 | Cc1ccccc1CN1CCC(C(=O)Nc2ccc(Oc3cccnc3)cc2)CC1 | -16.9% | –
34 | O=C(Nc1ccc2oc(-c3ccc(O)c(Br)c3)nc2c1)c1cc2ccccc2o1 | -4.99% | –
35 | O=C1C2C(c3ccccc3)CC=CC2C(c2ccoc2)N1Cc1ccccc1 (stereo not drawn) | -20.3% | –
36 | NC(N)=N/N=C/c1ccc(OCc2ccc(Cl)cc2Cl)cc1 | – | 14.1 µM (active)
37 | O=C(CSc1nc2nccnc2c(=O)n1CCc1c[nH]c2ccccc12)Nc1ccccc1F | -24.6% | –
38 | OCc1cnc(SCc2ccc(F)cc2)n1Cc1ccc(F)cc1 | -24.2% | –
39 | c1ccc(C[C@H]2CNCCN2CCC23CC4CC(CC(C4)C2)C3)cc1 | -95.7% | –
40 | CCc1cccc(NC(=O)c2cc(-c3ccccc3)n[nH]2)c1 | -12.5% | –
41 | CN1c2ccc(C=O)c3c(C=O)ccc(c23)N(C)C1(C)C | – | 11.2 µM (active)
42 | Cc1cc(C)c(NC(=O)CN2C(=O)c3cccnc3Oc3ccc(Cl)cc32)c(C)c1 | 4.94% | –

Row | SMILES | activity change, negative = cytotoxicity | Potency
43 | Cc1[nH]c2ccccc2c1C(=O)C(=O)N(C)c1ccccc1 | -2.78% | –
44 | O=C(OCc1nc2ccccc2[nH]1)C1CCCCC1 | -12.4% | –
45 | CCN(CC)CCNC(=O)Cn1ncc2c3ccccc3n(Cc3ccccc3C)c2c1=O | – | 15.8 µM (active)
46 | FC(F)(F)c1cc(Nc2nc3ccccc3c3nncn23)ccc1Cl | -96.2% | –
47 | CC(C)(C)CN1C(=O)C(=O)NC[C@H]1Cc1cccc2ccccc12 | 3.08% | –
48 | CCCCC(CCCC)c1ccc(C=Nc2ccc(/C=C/c3ccnc4ccccc34)cc2)cc1 | -13.4% | –
49 | COc1cc(SC#N)ccc1N=Cc1c(C)[nH]n(-c2ccc(C)cc2)c1=O | – | 12.6 µM (active)
50 | O=C(CSc1oc(-c2ccc(F)cc2)nc1S(=O)(=O)c1ccc(Br)cc1)NC1CCCCC1 | 2.9% | –
51 | O=C(NCc1ccccn1)[C@]1(C(F)(F)F)C[C@H](CCc2ccccc2)CCCO1 | -0.451% | –
52 | OC(CBr)C[n+]1cccc2cc(Br)ccc21 (stereo not drawn) | -28.1% | –
53 | CCOc1ccc2nc(N(CCCN(C)C)C(=O)c3ccc(C(=O)c4ccccc4)cc3)sc2c1 | – | 15.8 µM (active)
54 | Cc1cccc(NC(=O)c2ccc(COc3ccccc3[N+](=O)[O-])o2)n1 | -26.2% | –
55 | OC(CN=c1sc2ccccc2n1CC(O)COc1ccccc1)COc1ccccc1 (stereo not drawn) | – | 14.1 µM (active)
56 | Cc1ccc2nc(NC(=O)c3nc(SCc4ccccc4F)ncc3Cl)sc2c1 | 7.36% | –
57 | CNCCCOc1cc2nc(N3CCCN(C)CC3)nc(NC3CCN(C)CC3)c2cc1OC | 18.3% | –
58 | CCc1ccc(NC(=O)CN2C(=O)C(c3ccccc3)=NC23CCCCCC3)cc1 | -29.3% | –
59 | O=C(Nc1ccccc1Cl)N1CCC(CN2CCCC2)CC1 | -7.37% | –
60 | CCc1nc2ccc(C(=O)N(C)CCN(C)C)cn2c1N(CC)CCOC | 5.27% | –
61 | NC(=O)C1CCN(C(=O)c2cccc(NC(=O)c3nsc4ccccc34)c2)CC1 | -18% | –
62 | O=S(=O)(c1ccc(Br)cc1)N1CCC(c2nc3ccccc3[nH]2)CC1 | -33% | –
63 | Cc1cc2oc3ccc(NCCC4CCCN4C)cc3c(=O)c2cc1C (stereo not drawn) | – | 10 µM (active)
